One sequence from article PMC7862700, “An all-to-all approach to the identification of sequence-specific readers for epigenetic DNA modifications on cytosine” can be followed below.

Holding throughout (assay): DAPPL (digital affinity profiling via proximity ligation, sequencing); 10 mM Tris-HCl pH 7.5, 50 mM NaCl, 1 mM DTT, 4% glycerol, room temperature, 30 min; GST-TFs on glutathione beads, 16-mer random dsDNA library, 0.1% formaldehyde crosslink after washing; high values mean tight binding
The target in one experiment is T1, FLI1 (Homo sapiens, UniProt Q01543 1-452).
T1 sequence: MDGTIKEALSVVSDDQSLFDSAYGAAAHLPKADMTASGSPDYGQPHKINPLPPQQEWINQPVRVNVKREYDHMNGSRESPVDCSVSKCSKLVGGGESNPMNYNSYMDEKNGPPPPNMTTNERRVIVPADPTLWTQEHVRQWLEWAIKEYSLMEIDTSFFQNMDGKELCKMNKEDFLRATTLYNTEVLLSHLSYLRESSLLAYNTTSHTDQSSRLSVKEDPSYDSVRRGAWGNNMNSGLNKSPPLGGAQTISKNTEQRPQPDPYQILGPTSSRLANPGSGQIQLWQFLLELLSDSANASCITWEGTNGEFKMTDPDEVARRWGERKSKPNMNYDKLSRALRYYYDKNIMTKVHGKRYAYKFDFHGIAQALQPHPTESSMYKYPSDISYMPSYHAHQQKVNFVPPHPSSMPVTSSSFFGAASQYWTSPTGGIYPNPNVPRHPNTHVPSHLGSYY
Conditions: protein: recombinant; tags: N-terminal GST; dsDNA, one strand shown. In a few lines:
(§1)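 Binding signal is given per hexamer as its read frequency for a factor divided by its frequency in the tag-only sample. GST-fused human transcription factors were expressed in yeast, captured on glutathione beads, barcoded with DNA and pooled with that sample, then incubated with 200 nmole of a 16-mer random double-stranded DNA library in Tris/NaCl/DTT/glycerol buffer for 30 min at room temperature. The pools were then washed, crosslinked, proximity-ligated, amplified by PCR and sequenced on an Illumina NextSeq500.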

Another experiment has as its target T2, ELK1 (Homo sapiens, UniProt P19419 1-428).
T2 sequence: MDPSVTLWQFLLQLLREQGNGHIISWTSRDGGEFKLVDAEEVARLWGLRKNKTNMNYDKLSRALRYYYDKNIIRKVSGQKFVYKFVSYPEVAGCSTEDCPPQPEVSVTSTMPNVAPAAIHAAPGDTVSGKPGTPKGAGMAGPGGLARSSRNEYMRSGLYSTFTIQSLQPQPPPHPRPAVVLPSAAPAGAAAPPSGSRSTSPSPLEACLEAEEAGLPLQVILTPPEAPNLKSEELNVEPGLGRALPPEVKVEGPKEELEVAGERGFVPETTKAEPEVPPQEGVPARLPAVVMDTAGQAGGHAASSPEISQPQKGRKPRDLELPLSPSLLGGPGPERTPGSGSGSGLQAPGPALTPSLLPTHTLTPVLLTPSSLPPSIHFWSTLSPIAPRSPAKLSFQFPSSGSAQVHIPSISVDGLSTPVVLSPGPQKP
Particulars: protein: recombinant; tags: N-terminal GST; dsDNA, one strand shown. In short, it runs like this:
as §1

The target of a further experiment is T3, GABPA (Homo sapiens, UniProt Q06546 1-454).
T3 sequence: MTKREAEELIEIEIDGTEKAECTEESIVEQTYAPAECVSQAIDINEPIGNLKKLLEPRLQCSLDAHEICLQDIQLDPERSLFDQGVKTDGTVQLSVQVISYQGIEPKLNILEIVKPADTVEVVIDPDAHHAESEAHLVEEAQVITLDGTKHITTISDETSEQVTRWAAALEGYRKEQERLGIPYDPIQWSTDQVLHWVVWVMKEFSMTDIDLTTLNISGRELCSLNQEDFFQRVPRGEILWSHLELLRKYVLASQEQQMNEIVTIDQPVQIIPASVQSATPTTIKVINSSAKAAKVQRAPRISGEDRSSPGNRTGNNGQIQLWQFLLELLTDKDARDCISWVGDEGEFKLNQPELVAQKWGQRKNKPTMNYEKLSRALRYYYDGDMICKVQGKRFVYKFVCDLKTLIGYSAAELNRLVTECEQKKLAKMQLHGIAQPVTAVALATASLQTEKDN
Conditions: protein: recombinant; tags: N-terminal GST; dsDNA, one strand shown. In a few lines: as §1

The next experiment deals with T4, ERG (Homo sapiens, UniProt P11308 1-479).
T4 sequence: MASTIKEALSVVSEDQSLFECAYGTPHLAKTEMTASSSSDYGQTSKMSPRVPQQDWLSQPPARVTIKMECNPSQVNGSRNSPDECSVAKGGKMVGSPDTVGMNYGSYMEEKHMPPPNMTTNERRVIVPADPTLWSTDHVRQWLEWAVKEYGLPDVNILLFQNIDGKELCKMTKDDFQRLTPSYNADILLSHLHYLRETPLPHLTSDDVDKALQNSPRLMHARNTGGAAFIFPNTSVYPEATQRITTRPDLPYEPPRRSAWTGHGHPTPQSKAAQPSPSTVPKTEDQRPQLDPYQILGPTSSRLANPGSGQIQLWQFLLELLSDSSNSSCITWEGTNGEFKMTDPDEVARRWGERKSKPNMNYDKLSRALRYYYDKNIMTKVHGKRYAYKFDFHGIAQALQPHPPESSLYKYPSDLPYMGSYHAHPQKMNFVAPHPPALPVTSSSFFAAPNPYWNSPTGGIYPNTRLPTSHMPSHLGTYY
Conditions: protein: recombinant; tags: N-terminal GST; dsDNA, one strand shown. In a few lines: as §1

The target of another experiment is ELF1 (Homo sapiens, UniProt P32519 1-619). Particulars: protein: recombinant; tags: N-terminal GST; dsDNA, one strand shown. In short, it runs like this: as §1
Chain of ELF1 (P32519 whole entry): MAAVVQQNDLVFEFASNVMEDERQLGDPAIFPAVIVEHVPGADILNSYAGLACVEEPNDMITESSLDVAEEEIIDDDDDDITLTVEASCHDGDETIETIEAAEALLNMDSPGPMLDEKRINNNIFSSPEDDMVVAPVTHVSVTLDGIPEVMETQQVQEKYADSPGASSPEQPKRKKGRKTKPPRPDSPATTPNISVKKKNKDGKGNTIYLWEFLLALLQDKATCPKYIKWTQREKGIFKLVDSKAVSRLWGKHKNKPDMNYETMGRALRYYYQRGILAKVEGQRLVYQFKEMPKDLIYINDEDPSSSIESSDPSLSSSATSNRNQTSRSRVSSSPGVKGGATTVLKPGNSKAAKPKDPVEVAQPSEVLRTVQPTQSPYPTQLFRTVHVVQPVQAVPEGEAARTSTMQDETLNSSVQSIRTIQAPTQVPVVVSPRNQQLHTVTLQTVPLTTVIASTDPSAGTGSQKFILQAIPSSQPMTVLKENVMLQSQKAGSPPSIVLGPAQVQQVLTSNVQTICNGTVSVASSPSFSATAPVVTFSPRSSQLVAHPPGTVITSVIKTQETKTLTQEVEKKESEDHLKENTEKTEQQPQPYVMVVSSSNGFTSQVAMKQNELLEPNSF
The target of the next experiment is T5, EHF (Homo sapiens, UniProt Q9NZC4 1-300).
T5 sequence: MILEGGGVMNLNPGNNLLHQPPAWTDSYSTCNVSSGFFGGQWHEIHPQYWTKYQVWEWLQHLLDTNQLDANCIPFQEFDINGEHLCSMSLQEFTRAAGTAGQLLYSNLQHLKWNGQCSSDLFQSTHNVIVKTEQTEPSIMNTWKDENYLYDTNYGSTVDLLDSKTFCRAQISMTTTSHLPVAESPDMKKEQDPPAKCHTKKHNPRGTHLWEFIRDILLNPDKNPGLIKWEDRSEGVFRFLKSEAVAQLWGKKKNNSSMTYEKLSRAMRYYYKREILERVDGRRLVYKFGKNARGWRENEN
Particulars: protein: recombinant; tags: N-terminal GST; dsDNA, one strand shown. In a few lines:
as §1

The next experiment addresses SPI1 (Homo sapiens, UniProt P17947 1-270). Conditions: protein: recombinant; tags: N-terminal GST; dsDNA, one strand shown. In short, it runs like this: as §1
The next experiment has as its target SPIB (Homo sapiens, UniProt Q01892 1-262). Particulars: protein: recombinant; tags: N-terminal GST; dsDNA, one strand shown. In short, it runs like this:
as §1

The target of the next experiment is T6, ELK3 (Homo sapiens, UniProt P41970 1-407).
T6 sequence: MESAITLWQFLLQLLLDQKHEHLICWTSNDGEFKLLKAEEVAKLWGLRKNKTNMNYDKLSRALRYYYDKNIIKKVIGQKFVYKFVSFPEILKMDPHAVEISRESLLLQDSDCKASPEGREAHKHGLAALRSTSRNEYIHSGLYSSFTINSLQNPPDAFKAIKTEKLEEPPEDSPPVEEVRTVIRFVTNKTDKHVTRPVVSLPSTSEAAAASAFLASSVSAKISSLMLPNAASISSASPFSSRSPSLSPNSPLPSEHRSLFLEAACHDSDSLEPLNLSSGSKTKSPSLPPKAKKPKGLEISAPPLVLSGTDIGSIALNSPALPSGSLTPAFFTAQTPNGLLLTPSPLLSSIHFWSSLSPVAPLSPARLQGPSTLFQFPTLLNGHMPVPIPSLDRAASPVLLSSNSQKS
Conditions: protein: recombinant; tags: N-terminal GST; dsDNA, one strand shown. In short, it runs like this: as §1

Another experiment concerns the target T7, FEV (Homo sapiens, UniProt Q99581 1-238).
T7 sequence: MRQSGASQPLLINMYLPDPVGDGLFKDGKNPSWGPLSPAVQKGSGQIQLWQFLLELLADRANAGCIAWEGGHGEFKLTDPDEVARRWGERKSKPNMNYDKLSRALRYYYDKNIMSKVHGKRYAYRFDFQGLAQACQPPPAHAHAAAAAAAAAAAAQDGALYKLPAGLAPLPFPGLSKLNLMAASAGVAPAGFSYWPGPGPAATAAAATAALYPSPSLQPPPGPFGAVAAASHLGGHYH
Conditions: protein: recombinant; tags: N-terminal GST; dsDNA, one strand shown. In a few lines:
as §1

Another experiment concerns the target ETV5 (Homo sapiens, UniProt P41161 1-510). Conditions: protein: recombinant; tags: N-terminal GST; dsDNA, one strand shown. In a few lines: as §1
Another experiment concerns the target HSF1 (Homo sapiens, UniProt Q00613 1-529). Particulars: protein: recombinant; tags: N-terminal GST; chain copies: 3; dsDNA, one strand shown. In short, it runs like this:
as §1

For another experiment, the target named is T8, SPIC (Homo sapiens, UniProt Q8N5J4 1-248).
T8 sequence: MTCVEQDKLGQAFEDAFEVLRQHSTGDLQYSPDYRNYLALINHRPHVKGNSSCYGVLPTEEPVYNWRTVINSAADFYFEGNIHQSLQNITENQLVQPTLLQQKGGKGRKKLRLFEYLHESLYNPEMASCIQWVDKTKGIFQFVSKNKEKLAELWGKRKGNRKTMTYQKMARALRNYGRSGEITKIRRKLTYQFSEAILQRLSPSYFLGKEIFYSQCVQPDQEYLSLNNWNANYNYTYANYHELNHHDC
Particulars: protein: recombinant; tags: N-terminal GST; dsDNA, one strand shown. In short, it runs like this:
as §1

Another experiment addresses ELF4 (Homo sapiens, UniProt Q99607 1-663). Conditions: protein: recombinant; tags: N-terminal GST; dsDNA, one strand shown. In a few lines: as §1
The next experiment concerns the target T9, ELK4 (Homo sapiens, UniProt P28324-2 1-405).
T9 sequence: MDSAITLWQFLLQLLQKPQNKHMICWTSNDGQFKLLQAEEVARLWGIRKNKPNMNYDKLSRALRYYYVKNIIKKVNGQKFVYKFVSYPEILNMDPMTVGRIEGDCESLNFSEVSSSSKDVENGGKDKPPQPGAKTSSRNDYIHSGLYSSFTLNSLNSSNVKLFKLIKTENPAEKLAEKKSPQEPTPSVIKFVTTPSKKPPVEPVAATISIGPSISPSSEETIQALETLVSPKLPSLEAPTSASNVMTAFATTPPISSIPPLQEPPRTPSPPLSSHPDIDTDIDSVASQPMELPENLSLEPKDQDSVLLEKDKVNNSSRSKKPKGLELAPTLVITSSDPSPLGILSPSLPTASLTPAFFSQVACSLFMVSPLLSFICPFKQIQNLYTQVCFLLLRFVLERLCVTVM
Conditions: protein: recombinant; tags: N-terminal GST; dsDNA, one strand shown. In short, it runs like this:
as §1

The next experiment addresses T10, ETV2 (Homo sapiens, UniProt O00321 1-342).
T10 sequence: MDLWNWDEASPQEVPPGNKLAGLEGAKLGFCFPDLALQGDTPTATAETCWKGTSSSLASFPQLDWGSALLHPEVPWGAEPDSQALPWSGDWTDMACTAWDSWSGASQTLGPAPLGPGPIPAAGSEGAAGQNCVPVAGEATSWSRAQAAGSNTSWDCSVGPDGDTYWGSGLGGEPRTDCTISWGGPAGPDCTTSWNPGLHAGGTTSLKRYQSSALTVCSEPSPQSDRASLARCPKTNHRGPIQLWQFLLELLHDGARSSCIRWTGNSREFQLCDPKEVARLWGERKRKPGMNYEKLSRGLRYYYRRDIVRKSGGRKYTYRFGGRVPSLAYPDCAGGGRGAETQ
Conditions: protein: recombinant; tags: N-terminal GST; dsDNA, one strand shown. In a few lines: as §1

In another experiment the target is T11, ELF3 (Homo sapiens, UniProt P78545 1-371).
T11 sequence: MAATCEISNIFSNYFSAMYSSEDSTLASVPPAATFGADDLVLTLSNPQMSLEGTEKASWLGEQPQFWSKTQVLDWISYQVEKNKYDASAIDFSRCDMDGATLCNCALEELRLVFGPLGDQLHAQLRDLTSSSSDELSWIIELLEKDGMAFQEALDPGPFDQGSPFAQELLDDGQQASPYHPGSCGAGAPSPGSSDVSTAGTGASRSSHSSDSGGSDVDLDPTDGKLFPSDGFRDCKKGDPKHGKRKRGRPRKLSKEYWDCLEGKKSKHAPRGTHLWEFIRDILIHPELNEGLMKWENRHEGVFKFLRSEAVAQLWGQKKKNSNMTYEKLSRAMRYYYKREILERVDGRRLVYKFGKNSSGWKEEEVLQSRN
Conditions: protein: recombinant; tags: N-terminal GST; dsDNA, one strand shown. In short, it runs like this: as §1

For another experiment, the target named is CRX (Homo sapiens, UniProt O43186 1-299). Conditions: protein: recombinant; tags: N-terminal GST; dsDNA, one strand shown. In short, it runs like this: as §1
Chain of CRX (O43186 whole entry): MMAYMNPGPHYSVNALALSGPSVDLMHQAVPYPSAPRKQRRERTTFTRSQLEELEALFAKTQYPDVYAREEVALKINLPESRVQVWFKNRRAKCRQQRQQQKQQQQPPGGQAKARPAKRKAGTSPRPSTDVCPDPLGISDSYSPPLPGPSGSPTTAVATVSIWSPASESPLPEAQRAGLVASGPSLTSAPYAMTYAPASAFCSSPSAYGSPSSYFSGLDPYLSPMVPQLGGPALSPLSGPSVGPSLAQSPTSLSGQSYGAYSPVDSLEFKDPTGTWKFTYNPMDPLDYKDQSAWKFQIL
The target of another experiment is ETV1 (Homo sapiens, UniProt P50549 1-477). Particulars: protein: recombinant; tags: N-terminal GST; dsDNA, one strand shown. In a few lines:
as §1

Chain of ELF4 (Q99607 whole entry): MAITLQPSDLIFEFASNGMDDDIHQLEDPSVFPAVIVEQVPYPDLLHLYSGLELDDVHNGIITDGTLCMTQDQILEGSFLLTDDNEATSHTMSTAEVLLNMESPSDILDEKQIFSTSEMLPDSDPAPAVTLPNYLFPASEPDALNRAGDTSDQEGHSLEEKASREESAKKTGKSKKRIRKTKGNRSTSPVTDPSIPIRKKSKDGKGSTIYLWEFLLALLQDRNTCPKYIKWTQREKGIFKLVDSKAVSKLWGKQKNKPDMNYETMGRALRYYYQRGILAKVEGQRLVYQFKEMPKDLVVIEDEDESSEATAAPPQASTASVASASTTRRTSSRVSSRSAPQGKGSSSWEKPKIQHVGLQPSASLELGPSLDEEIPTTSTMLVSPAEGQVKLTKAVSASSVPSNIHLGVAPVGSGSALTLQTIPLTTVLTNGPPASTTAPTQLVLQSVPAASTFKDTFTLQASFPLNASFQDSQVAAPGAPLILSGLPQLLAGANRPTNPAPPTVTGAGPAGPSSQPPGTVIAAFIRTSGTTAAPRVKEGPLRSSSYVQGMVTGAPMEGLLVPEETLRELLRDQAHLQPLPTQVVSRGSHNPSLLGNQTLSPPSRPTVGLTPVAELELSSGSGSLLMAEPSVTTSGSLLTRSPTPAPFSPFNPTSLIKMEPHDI
Chain of ETV1 (P50549 whole entry): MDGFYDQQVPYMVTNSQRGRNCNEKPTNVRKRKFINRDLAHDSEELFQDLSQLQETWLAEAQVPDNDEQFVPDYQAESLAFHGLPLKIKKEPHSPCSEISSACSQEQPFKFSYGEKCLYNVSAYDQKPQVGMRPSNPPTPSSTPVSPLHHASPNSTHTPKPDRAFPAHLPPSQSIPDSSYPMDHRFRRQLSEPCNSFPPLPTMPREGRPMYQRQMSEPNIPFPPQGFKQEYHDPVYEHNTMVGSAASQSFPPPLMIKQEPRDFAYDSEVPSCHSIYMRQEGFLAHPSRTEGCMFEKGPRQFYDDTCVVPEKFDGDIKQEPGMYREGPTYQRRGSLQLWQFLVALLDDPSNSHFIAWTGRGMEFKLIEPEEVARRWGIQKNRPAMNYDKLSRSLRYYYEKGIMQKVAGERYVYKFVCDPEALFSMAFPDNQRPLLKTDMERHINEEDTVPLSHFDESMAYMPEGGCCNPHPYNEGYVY
Chain of SPIB (Q01892 whole entry): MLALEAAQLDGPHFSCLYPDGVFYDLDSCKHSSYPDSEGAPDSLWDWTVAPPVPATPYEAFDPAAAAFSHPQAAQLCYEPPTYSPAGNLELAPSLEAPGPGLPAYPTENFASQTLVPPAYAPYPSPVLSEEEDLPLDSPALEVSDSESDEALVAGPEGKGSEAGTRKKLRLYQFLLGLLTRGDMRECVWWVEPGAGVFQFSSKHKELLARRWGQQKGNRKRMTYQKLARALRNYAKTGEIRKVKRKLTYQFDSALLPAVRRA
Chain of HSF1 (Q00613 whole entry): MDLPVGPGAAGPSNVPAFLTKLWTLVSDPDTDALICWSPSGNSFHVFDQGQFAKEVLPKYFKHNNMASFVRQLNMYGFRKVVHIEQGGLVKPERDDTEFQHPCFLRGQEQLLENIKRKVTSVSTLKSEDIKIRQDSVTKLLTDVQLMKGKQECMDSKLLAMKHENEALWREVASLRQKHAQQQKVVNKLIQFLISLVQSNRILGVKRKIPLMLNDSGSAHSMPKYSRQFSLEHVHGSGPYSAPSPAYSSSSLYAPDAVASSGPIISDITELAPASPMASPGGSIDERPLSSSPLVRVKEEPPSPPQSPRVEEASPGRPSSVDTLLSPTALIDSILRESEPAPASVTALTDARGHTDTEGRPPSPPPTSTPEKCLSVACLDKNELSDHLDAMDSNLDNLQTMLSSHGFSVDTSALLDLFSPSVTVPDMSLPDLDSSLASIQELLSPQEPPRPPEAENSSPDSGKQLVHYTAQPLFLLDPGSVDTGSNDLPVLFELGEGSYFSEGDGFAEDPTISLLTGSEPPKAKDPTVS
Chain of ETV5 (P41161 whole entry): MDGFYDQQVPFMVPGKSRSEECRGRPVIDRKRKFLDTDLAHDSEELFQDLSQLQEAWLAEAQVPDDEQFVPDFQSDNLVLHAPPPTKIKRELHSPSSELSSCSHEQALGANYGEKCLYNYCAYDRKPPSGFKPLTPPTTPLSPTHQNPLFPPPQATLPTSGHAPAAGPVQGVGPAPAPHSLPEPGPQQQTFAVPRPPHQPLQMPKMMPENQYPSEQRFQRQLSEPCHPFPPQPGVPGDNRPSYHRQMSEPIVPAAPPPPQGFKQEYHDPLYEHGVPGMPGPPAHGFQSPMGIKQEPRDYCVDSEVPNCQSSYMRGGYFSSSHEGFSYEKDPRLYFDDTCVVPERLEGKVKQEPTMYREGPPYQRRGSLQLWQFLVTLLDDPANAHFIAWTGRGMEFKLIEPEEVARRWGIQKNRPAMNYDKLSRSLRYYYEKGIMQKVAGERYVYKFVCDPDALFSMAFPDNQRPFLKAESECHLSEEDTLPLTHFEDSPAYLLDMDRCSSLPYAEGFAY

Turning to TTGACC, the binding signal in the experiment with FLI1 is 1.4 fold enrichment (6-mer frequency, TF over GST control); with ELK1, 1.44 fold enrichment (6-mer frequency, TF over GST control); with GABPA it was 1.56 fold enrichment (6-mer frequency, TF over GST control); in the experiment with ERG, 1.49 fold enrichment (6-mer frequency, TF over GST control); with ELF1, 1.43 fold enrichment (6-mer frequency, TF over GST control); with EHF, 1.46 fold enrichment (6-mer frequency, TF over GST control). For the same sequence, the binding signal with SPI1 is 1.34 fold enrichment (6-mer frequency, TF over GST control); with SPIB, 1.46 fold enrichment (6-mer frequency, TF over GST control); in the experiment with ELK3, 1.54 fold enrichment (6-mer frequency, TF over GST control); with FEV it was 1.33 fold enrichment (6-mer frequency, TF over GST control); with ETV5 it was 1.41 fold enrichment (6-mer frequency, TF over GST control); with HSF1, 1.16 fold enrichment (6-mer frequency, TF over GST control). The binding signal with SPIC was 1.45 fold enrichment (6-mer frequency, TF over GST control); in the experiment with ELF4 it was 1.44 fold enrichment (6-mer frequency, TF over GST control); with ELK4, 1.4 fold enrichment (6-mer frequency, TF over GST control); with ETV2 it was 1.38 fold enrichment (6-mer frequency, TF over GST control); with ELF3, 1.27 fold enrichment (6-mer frequency, TF over GST control); with CRX it was 1.19 fold enrichment (6-mer frequency, TF over GST control). Also, the binding signal in the experiment with ETV1 was 1.41 fold enrichment (6-mer frequency, TF over GST control).
